Source: PubChem (National Center for Advancing Translational Sciences (NCATS))
Sm TGR inh = qHTS Assay for the Inhibitors of Schistosoma Mansoni Peroxiredoxins. Potency, µM (highest dose often 114 µM), without a hit: top-dose activity change, negative = inhibition, actives largely listed as inhibitors. purified TGR, DTNB reduction, TNB absorbance 405 nm. 360,000 tested, 3% active. AID 485364, 2010. Schistosoma mansoni thioredoxin glutathione reductase (TGR), Q962Y6; also: nearly all actives have a fitted effect of over 60% in size
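TGR 20 nM + NADPH 100 uM (dispensed conc.), cpd preinc 15 min RT; start with NADPH (500 uM addition) then DTNB (15 mM addition). Kinetic TNB absorbance, 405 nm filter. Four-parameter Hill fit across titration.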
RE007 growth inh = qHTS Assay for Inhibitors of the HIV-1 protein Vpr | S. pombe RE007 Vpr strain, BacTiter-Glo ATP luminescence, 24 h | Potency, µM (titrated, usually from 92.2 µM), for the others: top-dose activity change, negative = less growth, usual class: inhibitors | 360,000 tested, 0.21% active | AID 651644, 2012; active = well fitted falling curve with a large enough effect; inconclusive = small, poorly fitted or top-dose-only effect; inactive = no such curve, though single readings can be large or run the other way; also: nearly all actives have a fitted effect of over 50% in size
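Fission yeast strain RE007, carrying one chromosomally integrated HIV-1 vpr copy, was seeded at OD 0.01 in PMG+AL medium with 23 nL pinned compound. After 24 h at 30 °C and 99% humidity, viability was read by BacTiter-Glo luminescence.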
MARV entry inh = qHTS for inhibitors of binding or entry into cells for Marburg Virus | Potency, µM (doses to about 37.8 µM), inactives show at the top dose activity change, negative = inhibition, most hits filed as inhibitors | Marburg virus pseudotyped entry inhibition, cell reporter | 300,000 tested, 1.8% active; calls by dose curve; tested in HEK293 cells
LASV entry inh = qHTS for Inhibitors of binding or entry into cells for Lassa Virus. Lassa virus pseudotype entry inhibition, cell reporter. Potency, µM (top dose mostly 37.9 µM), for inactives: top-dose activity change, negative = inhibition, most hits filed as inhibitors. 300,000 tested, 1.2% active. AID 540256, 2011; calls by dose curve; tested in HEK293 cells; also: nearly all actives have a fitted effect of over 50% in size
FMDV antiviral = High Throughput Screening for Foot and Mouth Disease Virus Antivirals. FMDV antiviral cell-based qHTS. Potency, µM (titrated, usually from 57.9 µM), for the others: at the highest dose activity change, negative = inhibition, hits mostly inhibitors. 410,000 tested, 1.2% active; calls by dose curve; tested in HEK293T cells; also: read-out not given here; nearly all actives have a fitted effect of over 45% in size
HCV inh = qHTS Assay for Inhibitors of Hepatitis C Virus (HCV); Potency, µM (highest dose often 41.8 µM), without a hit: at the highest dose activity change, negative = inhibition, usual class: inhibitors; 340,000 tested, 3.4% active; Huh7.5.1 HCVcc-Cre infection, luciferase reporter, 44 h
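A cell-based infection assay in which seeded cells (1,000 per well) receive test compound after 4 h, are inoculated with HCVcc-Cre at approximately 0.5 moi, and are incubated 44 h before luminescence detection.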
An asterisk follows results filed as active; ? = inconclusive; nt = no result given; [ ] = dose if it differs, or a comment. A selection: hits, their analogues and other compounds. The true share with any hit is near 7.2%. Unless noted, calls follow the shape of the dose curve; as a rule, active = well fitted curve in the direction sought with a large enough effect; inconclusive = small, poorly fitted or top-dose-only effect, or another doubt; inactive = no such curve, though single readings can be large; an effect the other way counts as inactive or inconclusive. % is scaled to controls: 0 for no effect and ±100 for the full control effect; potency is read from the fitted curve at half-maximal effect.

SMILES	Sm TGR inh	RE007 growth inh	MARV entry inh	LASV entry inh	FMDV antiviral	HCV inh
COc1ccc(/C=N/n2cnnc2SCc2ccc(OC)cc2)cc1	2.2%	0.1%	-13.0%	2.51µM*	3.9%	-7.2%
COc1ccc(N2CCN(C(=O)c3cccnc3SCc3cccc(Br)c3)CC2)cc1	-1.4%	10.9%	?	12.6µM*	?	?
Nc1nc2c(c(=O)[nH]1)N(C=O)C(CNc1ccc(C(=O)NC(CCC(=O)O)C(=O)O)cc1)CN2 (stereo unspecified)	nt	nt	nt	nt	11.2%	nt
O=c1ccn(C2OC(COP(=O)(O)OP(=O)(O)OP(=O)(O)O)C(O)C2O)c(=O)[nH]1 (stereo unspecified)	nt	nt	nt	nt	2.7%	nt
S=C(Nc1cc(Cl)cc(Cl)c1)NC1CCN(Cc2ccccc2)CC1	0.0%	-16.5%	nt	nt	-17.1%	10µM*
Cc1cnc(SCc2ccccn2)nc1C1CCCN(C(=O)c2ccc3c(c2)OCCO3)C1 (stereo unspecified)	nt	nt	nt	nt	-2.7%	nt
CNc1cncc(-c2cccc(OC)c2F)n1	nt	-11.9%	nt	nt	52.8%	nt
N=c1c2c(ncn1CCN1CCOCC1)Oc1cc(O)ccc1C2c1ccccc1 (stereo unspecified)	-25.3%	-7.1%	?	?	-19.3%	-14.8%
Nc1ncnc(Sc2ccccc2)c1[N+](=O)[O-]	12.6µM*	-24.8%	1.4%	5.3%	-6.3%	?
Cc1ccc(S(=O)(=O)N2CCc3cc(C(=O)Nc4ccc(C)c(C)c4)ccc32)cc1	6.0%	nt	-12.9%[46.1 µM]	-1.3%[46.1 µM]	-8.0%	nt
COc1ccc(NC(=O)c2nn(C)c3c2CS(=O)(=O)c2ccccc2-3)cc1Cl	-8.4%	nt	nt	6.3%[46.1 µM]	-12.0%	nt
C#CCNC(=O)C[C@@H]1C[C@@]2(C(=O)OC)CCCCC=C2N(Cc2ccc(Cl)cc2Cl)C1=O	nt	-9.2%	nt	nt	-13.2%	nt
Oc1ccc2c3c1O[C@H]1c4oc5ccccc5c4C[C@@]4(O)C(C2)N(CC2CC2)CCC314 (stereo partly specified)	nt	nt	10.3µM*	nt	nt	nt
COc1ccc(OC)c(CN2CCC(Cc3ccccc3)CC2)c1	-5.9%	1.6%	nt	nt	-15.7%	-25.4%
COCCn1c(-c2cccs2)csc1=Nc1cccnc1	-25.3%	4.8%	4.4%[46.1 µM]	3.6%[46.1 µM]	22.4µM*	-26.6%
O=C(O)C1=CC(=C(c2ccc(O)c(C(=O)O)c2)c2ccc(O)c(C(=O)O)c2)C=CC1=O	-35.6%	nt	0.445µM*	?	2.1%	7.9%
O=c1c(-c2ccc(F)cc2)nc2cnc(Oc3cccc(Cl)c3)nc2n1C[C@H]1CCCO1	nt	nt	nt	nt	5.9%	nt
CCCS(=O)(=O)c1ncc(Cl)c(C(=O)Nc2c(C(=O)Nc3ccccc3)oc3ccccc23)n1	-5.4%	nt	-15.2%[46.1 µM]	?	?	nt
O=c1c(-c2cc(-c3ccc(F)cc3)nc3c2COc2ccc(Cl)cc2-3)coc2ccc(F)cc12	-0.3%	nt	-5.9%[46.1 µM]	-10.0%[46.1 µM]	-12.3%	nt
Brc1ccc(-c2cn3ccccc3n2)cc1	-9.2%	?	?	2.82µM*	-54.8%	-12.7%
Cc1ccc(C(C(=O)Nc2ccc3c(c2)OCO3)N(C)C(=O)Cc2c[nH]c3ccccc23)cc1 (stereo unspecified)	-15.2%	21.2%	10µM*	?	-12.9%	-13.5%
O=C(C1CCN(C2CC(=O)N(c3ccc(F)cc3)C2=O)CC1)N1CCOCC1 (stereo unspecified)	?	50.1µM*	2.7%	12.6%	-13.2%	4.3%
COc1ccc(N/N=C(\C=N\O)C(=O)c2ccc(OC)cc2)cc1	0.6%	-20.1%	?	2.82µM*	-1.3%	-15.9%
O=C(Nc1c(C(=O)Nc2cccc(C(F)(F)F)c2)oc2ccccc12)c1cc(=O)c2ccccc2o1	1.4%	nt	-4.0%[46.1 µM]	-2.5%[46.1 µM]	7.7%	nt
CCOc1ccccc1N1CC(O)=C(c2nc3ccccc3s2)C1=N	-2.0%	-3.0%	5.8µM*	?	nt	?
SMILES	Sm TGR inh	RE007 growth inh	MARV entry inh	LASV entry inh	FMDV antiviral	HCV inh
Cn1c(SC2=CS(=O)(=O)c3ccccc32)nc2ccccc21	39.8µM*	4.1%	?	?	28.2µM*	6.31µM*
CC(=O)N(C)c1ccc(NC(=S)NCC(C)C)cc1	-16.7%	9.3%	nt	nt	-1.8%	19.4%
C[C@@H]1CC[C@H]2C(=O)N(Cc3ccc(Cl)cc3)C[C@H](O)CN2[C@@H]1c1ccc(Br)cc1	nt	nt	29.1%[14.2 µM]	nt	nt	nt
COc1ccc(NCc2cc3cc4c(cc3n(CC(=O)Nc3cc(C)ccc3C)c2=O)OCCO4)cc1	4.8%	nt	nt	5.1%[46.1 µM]	-21.1%	nt
Cc1ccc(C(O)(c2ccccc2)c2ccccc2C(C)N(C)C)c(C)c1 (stereo unspecified)	-13.0%	18.4%	5.8µM*	8.2µM*	nt	?
CCOc1ccc(OCC)c(NS(=O)(=O)c2ccc(-c3coc(C)n3)cc2)c1	13.3%	nt	nt	-3.0%[46.1 µM]	-23.7%	nt
Cc1cc(Cl)ccc1NC(=O)COC(=O)c1cc([N+](=O)[O-])ccc1N1CCOCC1	-2.7%	-2.8%	?	-0.8%	0.0%	2.51µM*
CCC(CC)c1nn2c(=O)cc(COc3ccc(NC(=O)c4ccc(Cl)cc4)cc3)nc2s1	-0.2%	nt	1.2%[46.1 µM]	-13.5%[46.1 µM]	-9.6%	nt
CCOC(=O)[C@]12Cc3cc(OC)ccc3[C@H]1N(C1CCCCC1)C(=O)c1ccccc12	nt	?	nt	nt	8.91µM*	nt
COc1ccc(NC(=O)C(Cl)=C(Cl)Cl)cn1	0.7%	0.0%	?	?	-7.3%	10µM*
S=C(NCc1ccncc1)Nc1ccc(Cl)cc1Cl	35.5µM*	-9.3%	12.2%	-10.0%	-20.3%	-14.6%
CCC(=O)Nc1ccc(S(=O)(=O)NCc2cccn2Cc2cccc(C)c2)cc1	-13.3%	nt	nt	?	12.8%	nt
CCCNC(=O)c1ccc(COc2ccc(C(C)(C)C)cc2)o1	6.5%	0.0%	?	?	-13.6%	12.6µM*
COc1ccc(CCNc2cc(N3CCN(C(=O)c4ccccc4F)CC3)ccc2[N+](=O)[O-])cc1OC	-1.4%	-6.3%	?	?	3.55µM*	?
C/C=C/C=C\C(=O)Nc1cccc(C2=NOC3(C2)C[C@@H](C(N)=O)N(C(=O)/C(C)=C/C)C3)c1 (stereo partly specified)	2.51µM*	-11.5%	nt	nt	1.3%	-10.4%
Nc1ncnc2c1[nH]c(=O)n2C1CC(O)C(CO)O1 (stereo unspecified)	nt	nt	nt	nt	-8.9%	nt
CCn1nc(C)cc1C(=O)OCC(=O)c1ccc(Cl)cc1	0.4%	-5.4%	12.8%[46.1 µM]	-7.6%[46.1 µM]	-0.8%	2.3%
Cc1sc(NC(=S)NC(=O)c2ccc(C(C)(C)C)cc2)c(C#N)c1C	0.0%	-1.9%	8.2µM*	?	?	?
CC(=O)Nc1cc(C(=O)N2CCN(C(=O)c3ccco3)CC2)cc2ncn(CCc3ccccn3)c12	nt	nt	nt	nt	-10.1%	nt
CN(C)C(=O)c1ccc(-c2cncnc2NCCN2CCOCC2)cc1	nt	nt	nt	nt	-2.6%	nt
